Test results: PubChem BioAssay (Tox21)
Activity calls are given as the source filed them. Where a call stands in place of a potency, no number is given. The call rests on the fitted dose curve; in most records, active means well fitted curve in the direction sought with a large enough effect in the repeat runs; inconclusive means weak or mixed curves; inactive means flat fitted curve, though single readings scatter.

assay: qHTS assay to test for compound auto fluorescence at 535 nm (green) in HepG2 cells (AID 720675); settings: green autofluorescence 485/535 nm, 1 h; series mostly up to 91.3 µM

| SMILES | Potency |
| --- | --- |
| C=CC(=C)CCC=C(C)C | inactive |
| Cn1cnc2ncnc(N)c21 | inactive |
| Cc1cccc(Br)c1 | inactive |
| CCCCCCCCCC(=O)N(C)C | inactive |
| [O]=[Zr] | inactive |
| CC(COC(=O)c1ccccc1)OC(=O)c1ccccc1 (stereo not given) | inactive |
| CCOC(=O)COc1ccc(C)cc1 | inactive |
| Oc1c(Br)cc(Br)c2cccnc12 | inactive |
| CCCCOC(=O)C(C)CC (stereo not given) | inactive |
| CC1CCCNC1 (stereo not given) | inactive |
| CCC(=O)OCCc1ccccc1 | inactive |
| O=C(c1ccccc1)c1cc(Cl)ccc1O | inactive |
| CC1(C)C(=O)N(Br)C(=O)N1Br | inactive |
| O=C(Nc1ccc(Cl)c(Cl)c1)c1cc(Cl)cc(Cl)c1O | inactive |
| C/C=C/C(=O)Oc1c(CCCCCC(C)C)cc([N+](=O)[O-])cc1[N+](=O)[O-] | inactive |
| C(=C/c1ccccc1)/c1ccccc1 | inactive |
| CCc1cccc(C)c1 | inactive |
| NC(=O)c1ccccc1N | inactive |

| SMILES | Potency |
| --- | --- |
| CCCCCCCC/C=C\CCCCCCCC(=O)OCCOC(=O)CCCCCCC/C=C\CCCCCCCC | inactive |
| CC1=C(/C=C/C(C)=C/C=C/C(C)=C/C(=O)Nc2ccc(O)cc2)C(C)(C)CCC1 | inactive |
| CCC(C)(C)c1cc(O)c(C(C)(C)CC)cc1O | inactive |
| Cc1cn[nH]c1 | inactive |
| O=C(Nc1ccc(Cl)cc1)Nc1ccc(Cl)c(C(F)(F)F)c1 | inactive |
| Cc1c(C(=O)O)cccc1[N+](=O)[O-] | inactive |
| CC(=O)Oc1ccc(C2(c3ccc(OC(C)=O)cc3)Oc3ccccc3NC2=O)cc1 | inactive |
| CCCCCCCCCCCCCCNCCO | inactive |
| CCNc1nc(NC(C)CC)nc(OC)n1 (stereo not given) | inactive |
| ClC/C=C\CCl | inactive |
| COC(=O)CC#N | inactive |
| O=C(O)c1cccc(Cl)n1 | inactive |
| C=CC(C)(CCC=C(C)C)OC(=O)/C=C/c1ccccc1 (stereo not given) | inactive |
| COC(=O)NCCC[Si](OC)(OC)OC | inactive |
| O=C(O)CC(=O)O | inactive |
| C1CC(COCC2CO2)CCC1COCC1CO1 (stereo not given) | inactive |
| CC(C)=C1CC[C@@H](C)CC1=O | inactive |
| CCCCCCCCCCCCCCCC | inactive |

assay: qHTS assay to test for compound auto fluorescence at 460 nm (blue) in HEK293 cells (AID 720678); settings: blue autofluorescence 405/460 nm; series mostly up to 91.3 µM
Summary of the method: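 Intrinsic compound fluorescence is recorded in live HEK293 cultures after overnight incubation at 37C, 5% CO2, using excitation 405 nm and emission 460 nm. Values are referenced to triamterene.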

| SMILES | Potency |
| --- | --- |
| C=CC(=C)CCC=C(C)C | inactive |
| CCCCCCCCCC(=O)N(C)C | inactive |
| [O]=[Zr] | inactive |
| CC(COC(=O)c1ccccc1)OC(=O)c1ccccc1 (stereo not given) | inactive |
| CCOC(=O)COc1ccc(C)cc1 | inactive |
| CCCCOC(=O)C(C)CC (stereo not given) | inactive |
| CC1CCCNC1 (stereo not given) | inactive |
| CCC(=O)OCCc1ccccc1 | inactive |
| O=C(c1ccccc1)c1cc(Cl)ccc1O | inactive |
| CC1(C)C(=O)N(Br)C(=O)N1Br | inactive |
| O=C(Nc1ccc(Cl)c(Cl)c1)c1cc(Cl)cc(Cl)c1O | inactive |
| C/C=C/C(=O)Oc1c(CCCCCC(C)C)cc([N+](=O)[O-])cc1[N+](=O)[O-] | inactive |
| CCc1cccc(C)c1 | inactive |
| NC(=O)c1ccccc1N | inactive |
| CCCCCCCC/C=C\CCCCCCCC(=O)OCCOC(=O)CCCCCCC/C=C\CCCCCCCC | inactive |
| CC1=C(/C=C/C(C)=C/C=C/C(C)=C/C(=O)Nc2ccc(O)cc2)C(C)(C)CCC1 | inactive |
| Cc1cn[nH]c1 | inactive |
| O=C(Nc1ccc(Cl)cc1)Nc1ccc(Cl)c(C(F)(F)F)c1 | inactive |
| Cc1c(C(=O)O)cccc1[N+](=O)[O-] | inactive |
| CC(=O)Oc1ccc(C2(c3ccc(OC(C)=O)cc3)Oc3ccccc3NC2=O)cc1 | inactive |
| CCCCCCCCCCCCCCNCCO | inactive |
| CCNc1nc(NC(C)CC)nc(OC)n1 (stereo not given) | inactive |
| ClC/C=C\CCl | inactive |
| COC(=O)CC#N | inactive |
| O=C(O)c1cccc(Cl)n1 | inactive |
| C=CC(C)(CCC=C(C)C)OC(=O)/C=C/c1ccccc1 (stereo not given) | inactive |
| COC(=O)NCCC[Si](OC)(OC)OC | inactive |
| O=C(O)CC(=O)O | inactive |
| CC(C)=C1CC[C@@H](C)CC1=O | inactive |
